The supplement of paper PMC6607015
Where a name gives a salt, the structure may show the parent alone.

Assays:
Conditions in all cases: compound concentration in added solution (µM; 5 µl added to 20 µl cells): 10; 18 h
A431 [1] = experiment: LBPA endosome anti-LBPA integrated intensity (sum per cell), Z-score; higher = more LBPA staining
Procedure, shortened: (§1)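 The data are Z-scores, normalised in AcuityXpress, of integrated LBPA or filipin intensity in each cell, either whole-cell or restricted to LBPA endosomes. HeLa MZ or A431 cells, 3,500 per well in 20 µl, were seeded onto 5 µl of 10 µM compound solution in duplicate 384-well plates and incubated 18 h. Fixed cells were stained and imaged, with intensities extracted by MetaXpress segmentation.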

HeLa MZ [2] = experiment: as above
Procedure, shortened: as §1

A431 [3] = experiment: whole-cell filipin (free cholesterol) integrated intensity, Z-score; higher = more cholesterol staining
Procedure, shortened: as §1

HeLa MZ [4] = experiment: as above
Procedure, shortened: as §1

A431 [5] = experiment: filipin (cholesterol) integrated intensity within LBPA endosomes, Z-score; higher = more cholesterol in LBPA endosomes
Procedure, shortened: as §1

HeLa MZ [6] = experiment: as above
Procedure, shortened: as §1

Compound | LBPA endosome anti-LBPA integrated intensity (z-score) (A431 [1]) | LBPA endosome anti-LBPA integrated intensity (z-score) (HeLa MZ [2]) | whole-cell filipin (z-score) (A431 [3]) | whole-cell filipin (z-score) (HeLa MZ [4]) | filipin (z-score) (A431 [5]) | filipin (z-score) (HeLa MZ [6])
CCN(CC)CCNC(=O)c1cc(Br)c(N)cc1OC [Bromopride] | -0.305 | 0.899 | -0.269 | 0.199 | -0.333 | 0.158
CC(C)N1CCN(c2ccc(OCC3COC(Cn4cncn4)(c4ccc(Cl)cc4Cl)O3)cc2)CC1 (centres undefined) [Terconazole] | 3.33 | 2.49 | 1.58 | 1.5 | 3.31 | 4.7
NC[C@H]1O[C@H](O[C@H]2[C@H](O)[C@@H](O[C@H]3O[C@H](CO)[C@@H](O)[C@H](N)[C@H]3O)[C@H](N)C[C@@H]2N)[C@H](N)C[C@@H]1O [Tobramycin] | -0.535 | -1.57 | -0.669 | -0.773 | -0.528 | -0.681
Cn1c(=O)c2nc[nH]c2n(C)c1=O [Theophylline monohydrate] | -0.668 | -1.36 | -0.516 | -0.207 | -0.57 | -0.492
C=C1C[C@H]2[C@@H]3C=C(C)C4=CC(=O)CC[C@]4(C)[C@H]3CC[C@]2(C)[C@@]1(OC(C)=O)C(C)=O [Melengestrol acetate] | 1.2 | 1.67 | 2.08 | 1.46 | 1.58 | 1.05
CC(=O)O[C@]1(C(C)=O)CC[C@H]2[C@@H]3C=C(C)C4=CC(=O)CC[C@]4(C)[C@H]3CC[C@@]21C [Megestrol acetate] | -0.482 | -1.05 | -0.244 | 0.402 | -0.317 | -0.342
C[C@@](Cc1ccc(O)c(O)c1)(NN)C(=O)O [Carbidopa] | -0.613 | -0.537 | -0.771 | -0.705 | -0.551 | -0.634
C#CCN(C)Cc1ccccc1 [Pargyline hydrochloride] | -0.443 | -0.371 | -0.77 | -0.65 | -0.469 | -0.441
COc1ccccc1N1CCN(CCCNc2cc(=O)n(C)c(=O)n2C)CC1 [Urapidil hydrochloride] | -0.297 | 0.724 | -0.315 | 0.116 | -0.29 | -0.0207
CCOC(=O)[C@H](CCc1ccccc1)N[C@@H](C)C(=O)N1Cc2ccccc2C[C@H]1C(=O)O [Quinapril HCl] | -0.508 | -0.151 | -0.267 | -0.543 | -0.453 | -0.577
CC(C(=O)O)c1ccc(-c2ccccc2)c(F)c1 (centres undefined) [Flurbiprofen] | -0.227 | 0.0649 | 0.155 | -0.426 | -0.328 | -0.513
CN1CCCC(n2nc(Cc3ccc(Cl)cc3)c3ccccc3c2=O)CC1 (centres undefined) [Azelastine HCl] | 3.18 | 2.26 | 1.79 | 0.915 | 2.29 | 3.01
CCC(C)n1ncn(-c2ccc(N3CCN(c4ccc(OCC5COC(Cn6cncn6)(c6ccc(Cl)cc6Cl)O5)cc4)CC3)cc2)c1=O (centres undefined) [Itraconazole] | 1.31 | 0.474 | 2.3 | 2.36 | 2.02 | 1.87
COc1ccc2c(c1)c(CC(=O)O)c(C)n2C(=O)c1ccc(Cl)cc1 [Indomethacin] | -0.426 | 0.408 | -0.694 | -0.518 | -0.524 | -0.49
CC1(C)O[C@@H]2C[C@H]3[C@@H]4C[C@H](F)C5=CC(=O)CC[C@]5(C)[C@H]4[C@@H](O)C[C@]3(C)[C@]2(C(=O)CO)O1 [Flurandrenolide] | -0.226 | -0.763 | -0.173 | 0.429 | -0.236 | -0.297
O=C(O)c1cc(/N=N/c2ccc(S(=O)(=O)Nc3ccccn3)cc2)ccc1O [Sulfasalazine] | -0.338 | 0.849 | 0.0767 | 1.46 | -0.515 | -0.277
Cc1ccc(N(CC2=NCCN2)c2cccc(O)c2)cc1 [Phentolamine hydrochloride] | -0.384 | 0.635 | -0.578 | -0.161 | -0.477 | -0.0953

Compound | LBPA endosome anti-LBPA integrated intensity (z-score) (A431 [1]) | LBPA endosome anti-LBPA integrated intensity (z-score) (HeLa MZ [2]) | whole-cell filipin (z-score) (A431 [3]) | whole-cell filipin (z-score) (HeLa MZ [4]) | filipin (z-score) (A431 [5]) | filipin (z-score) (HeLa MZ [6])
CCCCCCCN(CC)CCCC(O)c1ccc(NS(C)(=O)=O)cc1 (centres undefined) [Ibutilide fumarate] | 0.46 | 1.54 | 0.561 | 0.166 | 0.22 | 0.621
Oc1ccc(OCc2ccccc2)cc1 [Monobenzone] | -0.343 | 2.16 | 2.23 | 2.56 | -0.548 | -0.736
CCCC(C(=O)OCCN(CC)CC)(c1ccccc1)c1ccccc1 [Proadifen hydrochloride] | 2.78 | 2.82 | 2.1 | -0.192 | 2.21 | 1.12
C[C@@H]1CN(c2c(F)c(N)c3c(=O)c(C(=O)O)cn(C4CC4)c3c2F)C[C@H](C)N1 [Sparfloxacin] | -0.202 | 0.876 | 0.309 | 0.295 | -0.322 | -0.143
O=C(O)COCCN1CCN(C(c2ccccc2)c2ccc(Cl)cc2)CC1 (centres undefined) [Cetirizine dihydrochloride] | -0.494 | -0.434 | -0.716 | -0.836 | -0.508 | -0.525
CNc1ncnc2c1ncn2[C@@H]1O[C@H](CO)[C@@H](O)[C@H]1O [N6-methyladenosine] | -0.364 | 0.218 | -0.443 | 0.122 | -0.45 | -0.43
N[C@@H]1CONC1=O [D-cycloserine] | -0.278 | -0.4 | -0.132 | -0.322 | -0.405 | -0.523
C[C@]12CC[C@@H]3c4ccc(OS(=O)(=O)O)cc4CC[C@H]3[C@@H]1CCC2=O [Estropipate] | -0.486 | -0.706 | -0.265 | -0.499 | -0.418 | -0.5
CCOc1ccc2ccccc2c1C(=O)N[C@@H]1C(=O)N2[C@@H]1SC(C)(C)[C@@H]2C(=O)O [Nafcillin sodium salt monohydrate] | -0.558 | -0.117 | -0.348 | -0.195 | -0.443 | -0.476
COc1cnc(NS(=O)(=O)c2ccc(N)cc2)nc1 [Sulfameter] | -0.428 | -0.0725 | -0.426 | -0.359 | -0.447 | -0.542
CC(C)NCC(O)c1ccc2ccccc2c1 (centres undefined) [Pronethalol hydrochloride] | 0.244 | -0.115 | 0.379 | 0.0476 | -0.072 | -0.11
C[C@](N)(Cc1ccc(O)c(O)c1)C(=O)O [Methyldopa (L,-)] | -0.446 | -0.811 | -0.449 | 0.0391 | -0.366 | -0.319
CN1C(C(=O)Nc2ccccn2)=C(O)c2sccc2S1(=O)=O [Tenoxicam] | -0.541 | -0.303 | -0.432 | -0.0776 | -0.522 | -0.391
CCCCN(CCCC)CCCOC(=O)c1ccc(N)cc1 [Butacaine] | 1.72 | 1.93 | -0.324 | -0.451 | 0.0505 | 0.307
Clc1cc(Cl)c(OCC#CI)cc1Cl [Haloprogin] | -0.472 | -1.16 | -0.945 | -0.949 | -0.529 | -0.714
O=C(O)CCc1nc(-c2ccccc2)c(-c2ccccc2)o1 [Oxaprozin] | -0.435 | -0.524 | -0.0363 | 0.42 | -0.35 | -0.246
Clc1ccc2c(c1)C(N1CCNCC1)=Nc1ccccc1O2 [Amoxapine] | 3.32 | 0.828 | 0.789 | -0.797 | 2.56 | 1.55
